Reference: PubChem BioAssay AID743318 (Broad Institute, 2014)
Results with a measured potency or affinity are listed apart. Calls of active or inactive are those of the source.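 Rule for the calls: active = cytotoxic signal drop whose half-maximal concentration is at most twice the top valid dose; inconclusive = flat drop between 30% and 70%, or poor fit; inactive = the rest.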

Experiment: A549 cell cytotoxicity, dose response, cytotoxicity control, plate reader, dry powder, set 7 (AID 743318)

Structure (SMILES)	outcome
Cc1cccc(OCCn2c(=S)[nH]c3ccc(C(F)(F)F)cc32)c1	inactive
S=c1[nH]c2ccccc2n1CCOc1ccccc1Cl	inactive
Cc1ccc(C(C)C)c(OCCn2c(CO)nc3ccccc32)c1	inactive
Cc1ccc(C(C)C)c(OCCn2c(=S)[nH]c3c(F)cccc32)c1	inactive
CC(C)(C)c1ccc(OCCn2c(=S)[nH]c3ccccc32)cc1	inactive
Fc1cccc(OCCn2c(=S)[nH]c3ccccc32)c1	inactive
Cc1ccc(C(C)C)c(OCCn2c(=S)[nH]c3c(Cl)cccc32)c1	inactive
Cc1ccc(C(C)C)c(OCCn2c(=S)[nH]c3c(C)cccc32)c1	inactive
Cc1cccc(OCCn2c(=S)[nH]c3c(F)cccc32)c1	inactive
Cc1ccc(OCCn2c(SCCO)nc3ccccc32)c(C(C)C)c1	inactive
Cc1ccc(C(C)C)c(OCCn2c(=S)[nH]c3ccc(Cl)cc32)c1	inactive
c1ccc(OCCn2cnc3ccccc32)cc1	inactive
CC(C)(C)c1ccc(OCCn2cnc3ccccc32)cc1	inactive
Cc1cccc(OCCn2c(=S)[nH]c3ccccc32)c1	inactive
CSc1nc2ccccc2n1CCOc1cc(C)ccc1C(C)C	inactive
Cc1ccc(OCCn2c(C)nc3ccccc32)cc1	inactive
CC(C)c1ccc(OCCn2c(=S)[nH]c3ccccc32)cc1	inactive
Cc1ccc(OCCn2c(=S)[nH]c3ccccc32)c(C(C)C)c1	inactive
Cc1ccc(OCCn2c(=S)[nH]c3ccccc32)c(C)c1	inactive
Fc1ccccc1OCCn1c(=S)[nH]c2ccccc21	inactive
Cc1ccccc1OCCn1c(=S)[nH]c2ccccc21	inactive
Cc1ccc(C(C)C)c(OCCn2c(=S)[nH]c3ccc(F)cc32)c1	inactive
COc1ccccc1OCCn1c(=S)[nH]c2ccccc21	inactive
Cc1ccc2c(c1)[nH]c(=S)n2CCOc1ccccc1	inactive
Fc1ccc2[nH]c(=S)n(CCOc3ccccc3)c2c1	inactive
